# PMC4336329 (PLoS ONE, 2015)
# About 14,000 (4.5%) of roughly 310,000 compounds showed an effect of 50% or more. The effect is printed as a negative number. For the sample, strong results were picked, then their nearest neighbours and some compounds at random.
# Biological target: human ether-à-go-go-related gene (hERG) potassium channel (human, UniProt Q12809)
# Test: primary screen, population patch clamp on CHO cells stably expressing hERG; higher = less effect of the substance
# 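Further: peak tail current of the secondary pulse compared with the same well before compound.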
# Sequence of human ether-à-go-go-related gene (hERG) potassium channel (Q12809 whole entry, looked up): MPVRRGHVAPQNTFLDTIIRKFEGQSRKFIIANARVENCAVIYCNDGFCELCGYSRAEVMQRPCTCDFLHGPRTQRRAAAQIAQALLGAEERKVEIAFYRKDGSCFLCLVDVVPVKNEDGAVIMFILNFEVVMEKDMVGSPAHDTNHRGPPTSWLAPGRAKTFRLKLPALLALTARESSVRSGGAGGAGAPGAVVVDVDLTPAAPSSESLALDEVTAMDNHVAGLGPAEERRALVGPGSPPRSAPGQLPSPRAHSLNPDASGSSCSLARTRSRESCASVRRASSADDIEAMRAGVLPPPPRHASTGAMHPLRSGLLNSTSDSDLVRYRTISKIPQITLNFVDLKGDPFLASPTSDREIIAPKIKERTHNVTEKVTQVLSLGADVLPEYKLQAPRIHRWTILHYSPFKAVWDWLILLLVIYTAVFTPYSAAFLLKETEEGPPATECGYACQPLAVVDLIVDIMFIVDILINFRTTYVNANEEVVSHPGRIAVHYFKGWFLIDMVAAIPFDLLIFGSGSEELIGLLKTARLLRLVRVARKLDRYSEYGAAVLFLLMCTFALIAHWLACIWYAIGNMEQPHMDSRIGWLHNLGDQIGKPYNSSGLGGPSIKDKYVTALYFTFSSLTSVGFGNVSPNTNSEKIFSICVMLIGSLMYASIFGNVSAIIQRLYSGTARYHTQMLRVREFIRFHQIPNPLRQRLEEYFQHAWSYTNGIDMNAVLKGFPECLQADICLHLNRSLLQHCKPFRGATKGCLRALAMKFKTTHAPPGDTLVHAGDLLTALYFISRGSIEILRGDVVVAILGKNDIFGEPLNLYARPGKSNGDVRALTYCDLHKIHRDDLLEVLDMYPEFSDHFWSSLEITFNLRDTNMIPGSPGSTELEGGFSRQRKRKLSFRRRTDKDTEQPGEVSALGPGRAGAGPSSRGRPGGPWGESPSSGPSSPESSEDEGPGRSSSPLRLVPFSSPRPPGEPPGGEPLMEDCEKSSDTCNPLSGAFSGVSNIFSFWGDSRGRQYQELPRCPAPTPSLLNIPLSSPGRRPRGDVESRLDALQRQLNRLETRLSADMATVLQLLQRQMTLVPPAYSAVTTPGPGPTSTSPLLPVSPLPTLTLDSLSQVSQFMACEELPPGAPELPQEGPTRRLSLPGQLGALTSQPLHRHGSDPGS
row,Structure (SMILES),"hERG current change (%, negative = inhibition) at 10uM"
1,CC(C)(C)c1ccc(C(=O)N2CCC3(CC2)NCCc2[nH]cnc23)cc1,-8.51%
2,Cc1cc(C)cc(N=c2c([N+](=O)[O-])nn(-c3cccc(Cl)c3)n2O)c1,-6.03%
3,C=CCSc1nnc(COc2ccc(=O)n(-c3ccccc3)n2)n1CC,-2.15%
4,OC1CCN(Cc2ccc(OCc3ccccc3)cc2)CC1,-5.07%
5,O=C(/C(=C/O)N=Nc1ccccc1)c1ccncc1,-12.1%
6,CCC(C)(C)n1nnnc1C(c1ccc(OC)cc1)N1CCN(C(=O)c2ccco2)CC1 (stereo not shown),-41.6%
7,COc1cccc(CN(C)CC(O)COc2cc(Cl)ccc2Cl)c1.O=C(O)C(=O)O (stereo not shown),-42%
8,COc1ccc(C(=O)C2CCN(CC(=O)Nc3cc(C)cc(C)c3)CC2)cc1,-65.2%
9,CCc1cc(=O)oc2cc(C)cc(OCC(=O)NCc3ccccn3)c12,-40%
10,Cc1ccc(C(=O)NC(=S)N2CCN(C)CC2)cc1,-1.37%
11,CCOC(=O)C1CCCN(Cc2ccc(OC)c(OCc3ccccc3)c2)C1 (stereo not shown),-46.1%
12,O=C(C1Cc2ccccc2CN1S(=O)(=O)c1ccc(F)cc1)N1CCOCC1 (stereo not shown),-18%
13,O=C(CN1CCN(CC(=O)Nc2ccccc2C(F)(F)F)CC1)Nc1ccccc1F,-30.2%
14,C=C[C@H]1CN2CC[C@H]1C[C@H]2[C@H](O)c1ccnc2ccccc12,-34%
15,COc1ccc(S(=O)(=O)N2CCCCCC2)cc1C(=O)N(C)Cc1cccs1,-40.5%
16,O=c1[nH]c(CSc2nc3ccccc3[nH]2)nc2c1cnn2-c1ccccc1,-17.6%
17,COc1ccc(N2CCN(C(=O)c3ccc(SC)cc3OC)CC2)cc1,-55.3%
18,O=C1c2cccc3cccc(c23)C(=O)N1CCN1CCN(CC(O)COc2ccccc2)CC1 (stereo not shown),-60%
19,Cc1cccc(-c2nnc(SCC#N)n2Cc2ccccc2)c1,-66.6%
20,Cc1c(C)c2cc(Cl)c(OCC(=O)NCCCn3ccnc3)cc2oc1=O,-2.59%
21,CCCn1c(SCC(=O)N2CCN(c3ccccc3)CC2)nc2ccccc2c1=O,-56.7%
22,Cc1ccc(C(=O)c2cn[nH]c2-c2ccccc2O)cc1,14.4%
23,Cc1ccc(C)n1-c1ncc(Br)cn1,6.58%
24,Cc1cc(C)c(Cn2ncn(-c3ccc(Br)cc3)c2=O)c(C)c1,19.4%
25,CC(=O)N1N=C(c2ccccc2)CC1c1cn(Cc2ccccc2)c2ccccc12 (stereo not shown),-13.6%
